Assay results published in PubChem BioAssay AID2101 (National Center for Advancing Translational Sciences (NCATS), 2009).
Screen size: about 330,000 compounds; about 300 (0.091%) were called active. A call without a number means that no potency is given here. Another 4% or so got no clear call; they are omitted. This excerpt belongs to a sample that is enriched for actives. A number with no mark means an inactive call. Calls follow the shape of the dose curve; as a rule, active = well fitted inhibition curve with a large enough effect; inconclusive = small, poorly fitted or top-dose-only effect, or effect the other way, or another doubt; inactive = no such curve, though single readings can be large or run the other way.

Target: Lysosomal acid glucosylceramidase (Homo sapiens) (UniProt P04062)
Assay: qHTS Assay for Inhibitors and Activators of N370S glucocerebrosidase as a Potential Chaperone Treatment of Gaucher Disease
Conditions: N370S GC spleen homogenate, 4MU-glucoside fluorescence; series mostly up to 59.4 µM
Potency is read from the fitted curve at half-maximal effect.

SMILES	activity change, negative = inhibition	Potency
COc1ccc(-c2ccc(C3C4C=CCCC4(C)C(=O)N3Cc3ccccc3)c(F)c2)cc1OC (stereo not drawn)	inactive	
CC(C)C(NS(=O)(=O)c1ccc(-c2ccc(Br)cc2)cc1)C(=O)O (stereo not drawn)	inactive	
COc1cccc([C@H]2Oc3ccc(OC)cc3/C(=N\OCC[C@@H]3C=C[C@H](OC(C)=O)[C@H](COC(C)=O)O3)[C@@H]2O)c1	10.4% [at 12.8 µM]	
O=C(CSc1nnc(CN2CCCC2)n1-c1ccc(F)cc1)c1ccc2c(c1)OCO2	inactive	
Cc1cc(C)cc(C#CC2C=CC(Oc3ccc(C4CCCC4)cc3)C(CO)O2)c1 (stereo not drawn)	7.35% [at 12.8 µM]	
CC1(C)OC(C(O)(c2ccccc2)c2ccccc2)C(C(O)(c2ccccc2)c2ccccc2)O1 (stereo not drawn)	-1.37% [at 12.8 µM]	
Fc1ccc(Cl)cc1-c1nc(Nc2ccncc2)c2nccnc2n1	inactive	
CCc1nnc(NC(=O)C2CCN(C(=O)c3ccccc3C)CC2)s1	inactive	
CNC(=O)[C@]1(C(F)(F)F)C[C@H](CCc2ccccc2)CCCO1	inactive	
COC(=O)[C@H]1C[C@@H]1[C@H](NC(=O)Oc1ccc(F)cc1)c1ccccc1	inactive	
Cn1c(N)c(C(=O)COC(=O)c2cc(C(F)(F)F)nc3c(C(F)(F)F)cccc23)c(=O)n(C)c1=O	inactive	
Cc1cccc(N2CCN(C(=O)c3cccc(S(=O)(=O)N4CCc5ccccc5C4)c3)CC2C)c1 (stereo not drawn)	inactive	
Cc1cc(C)cc(NC(=O)C(c2ccccc2)N2CCN(CC(=O)N3CCCC3)CC2)c1 (stereo not drawn)	inactive	
CCc1cccc(NC(=O)COC(=O)c2cc(=O)c3ccccc3o2)c1	inactive	
CN1CCN(S(=O)(=O)c2ccc(N3CCN(c4ccccc4O)CC3)c([N+](=O)[O-])c2)CC1	inactive	
C=CCC1CCC(=O)N2CCCC12 (stereo not drawn)	inactive	
CN1CCN(c2ccc(NC(=O)c3cc(Cl)c4c(c3)OCCO4)cc2)CC1	inactive	
COc1cc(OC)c2c(c1C(CCN1CCCCC1)c1ccc(N(C)C)cc1)OC(=O)CC2c1ccc(N(C)C)cc1 (stereo not drawn)	inactive	
S=C(NCCCc1cnc[nH]1)NCCCN(Cc1ccc(Cl)c(Cl)c1)c1ccc(Br)cn1		1 µM (active)
C=CC(=C)CCC=C(C)C	inactive	

SMILES	activity change, negative = inhibition	Potency
Cc1ccc(SCC(CC(C)C)N2CCN(CCc3ccccc3)CCC2=O)cc1 (stereo not drawn)	inactive	
NCCC(=O)c1ccccc1N	inactive	
N#Cc1cc2[nH]c(=O)c(=O)[nH]c2cc1[N+](=O)[O-]		22.4 µM (active)
Cc1cccc(N2CCN(S(=O)(=O)c3ccc(-c4cc(C)no4)s3)CC2C)c1 (stereo not drawn)	inactive	
O=C1CN(Cc2ccccc2)S(=O)(=O)c2ccccc21	inactive	
COc1ccc(C2CC(O)(c3ccccc3)Oc3cc(C)cc(C)c32)cc1 (stereo not drawn)	inactive	
COc1cccc(NC(=O)CN(C)C(=O)/C=C/c2cn(-c3ccccc3)nc2-c2cccs2)c1	inactive	
CO[C@@]12[C@@H](COC(N)=O)C3=C(C(=O)C(C)=C(N)C3=O)N1C[C@@H]1N[C@@H]12	inactive	
Cc1ccc(C(CC(=O)O)NC(=O)c2ccc(S(=O)(=O)N3CCCC3)cc2)cc1 (stereo not drawn)	inactive	
CN(CC(=O)NCCc1ccc(F)cc1)CC(=O)Nc1ccc(F)c(F)c1F	inactive	
COC(=O)C1(Cc2ccccc2)C=C2C(=C(C)C(=O)C2C)CN1 (stereo not drawn)	inactive	
CCCCN(CC(=O)Nc1cccc(S(=O)(=O)N2CCCC2)c1)Cc1nc2ccccc2c(=O)[nH]1	inactive	
CCCC(Cl)CCCC(Cl)CCC(Cl)CCC(Cl)CCC(Cl)CCCC(Cl)CCC (stereo not drawn)	inactive	
COc1ccc(CC(N)C(=O)NC2C(O)[C@H](n3cnc4c(N(C)C)ncnc43)O[C@@H]2CO)cc1 (stereo partly drawn)	inactive	
COc1ccc(C2C(C#N)=C(/N=C/N3CCOCC3)OC3=C2C(=O)CC(C)(C)C3)cc1OC (stereo not drawn)	inactive	
CCC(C)C(N=C1NS(=O)(=O)c2ccccc21)C(=O)N1CCC(C)CC1 (stereo not drawn)	inactive	
C=CCOC(=O)C(=C)C	inactive	
Cc1ccc(/C(=C/CN2CCCC2)c2ccccn2)cc1	inactive	
CC1(C)OC2CC3C4CCC5=CC(=O)CCC5(C)C4(F)C(O)CC3(C)[C@]2(C(=O)CCl)O1 (stereo partly drawn)	inactive	
CCCCn1c(N)c(N(CCC(C)C)C(=O)COC(=O)c2ccc(CC)cc2)c(=O)[nH]c1=O	inactive	

SMILES	activity change, negative = inhibition	Potency
Cc1ccc(-c2cccc([C@H]3[C@@H]4C=CC[C@@H](C)[C@@H]4C(=O)N3Cc3ccccc3)c2)cc1	inactive	
CCN(CC)S(=O)(=O)c1ccc(CNC(=O)CN2C(=O)NC3(CCc4ccccc43)C2=O)cc1 (stereo not drawn)	inactive	
CC(C)C[C@H](NC(=O)[C@H](O)[C@H](N)Cc1ccccc1)C(=O)O	inactive	
O=C(CN1CCCCC1)Nc1ccccc1C(=O)NC1CC1	inactive	
O=C(CSc1nnc(COc2ccc(Cl)cc2)n1Cc1ccco1)N1CCNC1=O	inactive	
C#CCOCCOCCOCCNc1nc(N2CCN(C(=O)Cn3cc(CCCCN)nn3)CC2)nc(N2CCN(C(=O)[C@H](CCCCN)n3cc(CCC(=O)O)nn3)CC2)n1	inactive	
COc1ccc(-c2nc(-c3ccccc3)oc2Nc2ccc3ccccc3c2)cc1	inactive	
COc1cccc(-c2cc(=O)c3cc(NC(=O)c4ccc(C)cc4)ccc3[nH]2)c1	3.29% [at 89.1 µM]	
Cc1cccc(CNc2ccnc(-c3cccnc3)n2)c1	inactive	
COc1ccc(C2/C=C\CN(C(=O)c3ccc(C)cc3)C(Cc3ccccc3)C(=O)N2Cc2ccc(F)cc2)cc1 (stereo not drawn)	inactive	
CC(C)=CCC[C@]1(C)[C@@H](CC=C(C)C)C[C@@]2(CC=C(C)C)C(=O)[C@]1(C(=O)C(C)C)C(=O)C(CC=C(C)C)=C2O	inactive	
C=C(C)C(=O)c1ccc(F)cc1	inactive	
CC(C)[C@@H](CC(=O)N[C@@H]1CCNC[C@H]1C(=O)N[C@H](CC(=O)N[C@@H](CCC(=O)O)CC(=O)O)Cc1ccccc1)NC(=O)C[C@H](CO)NC(=O)[C@@H]1CNCC[C@H]1N	inactive	
CC(C)C[C@@H](CC(=O)N[C@@H](CCC(=O)O)CC(=O)O)NC(=O)[C@@H]1CCCC[C@H]1NC(=O)C[C@@H](NC(=O)C[C@H](CO)NC(=O)[C@@H]1CCCC[C@H]1N)C(C)C	inactive	
O=C(CN1CCN(C2CCS(=O)(=O)C2)CC1)N1N=C(c2ccc(Cl)cc2)CC1c1ccco1 (stereo not drawn)	inactive	
COc1ccccc1-c1nc(NCCNC(C)=O)c2ccccc2n1	inactive	
Cc1ccc(-n2nc(C)c(C(=O)O)c2-n2cccc2)cc1	inactive	
CC(=O)N1CCOc2ccc(S(=O)(=O)N3CCN(c4cccc(C(F)(F)F)c4)CC3)cc21	inactive	
